Drawing on PubChem BioAssay AID2158 (National Center for Advancing Translational Sciences (NCATS), 2009), this text covers Potency and activity change, negative = inhibition for 15 compounds.

Records with an inconclusive call do not appear. Calls of active or inactive are those of the source. Calls come from the whole dose curve; as a rule, active = well fitted inhibition curve with a large enough effect; inconclusive = small, poorly fitted or top-dose-only effect; inactive = no such curve, though single readings can be large or run the other way.
Potency is the fitted concentration of half-maximal effect.

Sequence of Cruzipain (Trypanosoma cruzi) (P25779 123-467 limits assumed): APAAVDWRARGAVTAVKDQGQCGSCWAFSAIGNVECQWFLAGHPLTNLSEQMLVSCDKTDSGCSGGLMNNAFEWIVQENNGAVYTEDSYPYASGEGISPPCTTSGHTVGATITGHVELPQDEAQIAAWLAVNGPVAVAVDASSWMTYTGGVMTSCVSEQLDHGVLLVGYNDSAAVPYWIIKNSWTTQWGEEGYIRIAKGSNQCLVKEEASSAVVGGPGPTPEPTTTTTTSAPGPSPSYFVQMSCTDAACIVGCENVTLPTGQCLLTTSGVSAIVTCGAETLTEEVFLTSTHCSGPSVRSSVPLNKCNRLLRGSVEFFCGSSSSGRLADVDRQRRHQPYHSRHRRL

This test addresses Cruzipain (Trypanosoma cruzi) (UniProt P25779). Description: Confirmation qHTS Assay for Inhibitors of Cruzain.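 For activity change, negative = inhibition: plate controls were uninhibited enzyme control for no effect and buffer wells lacking enzyme for full effect.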 Note: nearly all actives have a fitted effect of over 40% in size. The conditions noted are these: purified cruzain, Z-FR-AMC fluorescence, 0.01% Triton. The method in brief:
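Reaction progress from the 60 s rise in AMC fluorescence (ex 360, em 450 nm) after adding 2 uM Z-FR-AMC. Before this, 1.5 nM cruzain sat 15 min at room temperature with compound in pH 5.5 acetate buffer with 5 mM DTT and 0.01% Triton X-100.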
Take `C=CC(=O)c1ccc2ccccc2c1`: the Potency is 25.1 µM (active).

On to `Cc1ccc2[nH]c(=O)c(CN(CCCO)Cc3nnnn3Cc3ccccc3)cc2c1`, for which the activity change, negative = inhibition was -13% (inactive).

Regarding `CCc1ccc(OCCCn2c(CCCNC(=O)C3CCCCC3)nc3ccccc32)cc1`, the activity change, negative = inhibition is -18.8% (inactive).

For `O=C(CNC(=O)c1ccc([N+](=O)[O-])cc1)OC(C(=O)Nc1cc(C(F)(F)F)ccc1Cl)c1ccccc1` (stereo not given), the Potency is 12.6 µM (active).

In the case of `CCN(CCO)c1nc(SC)nc2c1sc1nc(-c3ccco3)c3c(c12)CCC3`, the Potency was 17.8 µM (active).

Take `N#CN1CCC(NC(=O)c2ccc(C(F)(F)F)cc2)CC1`: the activity change, negative = inhibition was -6.84% (inactive).

`CCCCNC(=O)Cn1c(SCc2cccc(C)c2)nc2ccncc21`: the activity change, negative = inhibition was -22.6% (inactive).

Regarding `CCn1cnc2c(Nc3cc(F)cc(F)c3)nc(C#N)nc21`, the Potency is 0.01 µM (active).

As to `O=C(NCc1nnc(-c2cc3ccccc3[nH]2)o1)c1ccccc1`, the activity change, negative = inhibition is -2.11% (inactive).

As for `CCCCNc1nc(C#N)nc(Nc2ccccc2)n1`, the Potency is 0.891 µM (active).

Turning to `Cc1ccc(OCCCCn2c(CCNC(=O)C3CCCCC3)nc3ccccc32)cc1`, the Potency was 1.12 µM (active).

Regarding `Cn1nc(-c2ccc(F)cc2)nc2c(=O)n(C)c(=O)nc1-2`, the Potency is 0.631 µM (active).

With `O=C(CNC(=O)C1CCCC1)OC(C(=O)Nc1cc(C(F)(F)F)ccc1Cl)c1ccccc1` (stereo not given), the Potency is 7.94 µM (active).

Consider `Cc1ccc(SCCC(=O)OCC(=O)Nc2ncc(Cl)cc2Cl)cc1`, for which the activity change, negative = inhibition was -19.6% (inactive).

Take `O=C(Nc1nc(-c2ccc(S(=O)(=O)N3CCCCCC3)cc2)cs1)c1cccs1`: the activity change, negative = inhibition is -3.12% (inactive).
